A selection: hits, their analogues and other compounds. The true share with any hit is near 2.5%.
EWS-Fli block: inhibitors of EWS/Fli oncoprotein transcriptional activity | A673 NR0B1-luciferase reporter, viability-normalised | inhibition, % at 12.6 µM | 0.67% of 350,000 active | AID 651661;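 active = mean inhibition of at least 50% after viability correction, with every replicate also passing that limit; inconclusive = mean reaches 50% but only one of two replicates passes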;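 also: firefly luciferase signal divided by Alamar Blue viability fluorescence both relative to DMSO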
TROY NFkB inh: inhibitors of TROY-dependent NF-kB signaling; inhibition, % at 10 µM; Q293 LMP1-TROYcd NF-kB luciferase reporter, 4 h; 0.98% of 360,000 active;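 active = compounds whose plate-normalised and pattern-corrected inhibition of the luciferase reporter signal at the single screening dose is 50% or more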
TWEAK-Fn14 inh: inhibitors of TWEAK-Fn14 interaction signaling; TWEAK-stimulated Fn14 reporter cells, luciferase luminescence, 8 h; AID 1159606; 2% of 360,000 active; inhibition, % at 10 µM; in the data active = inhibition above about 50%
LGR2 antag: inhibitors of bursicon-induced Drosophila LGR2 receptor cAMP signaling; 0.35% of 380,000 active; HEK293 LGR2, CRE-luciferase, bursicon-stimulated, 4 h; inhibition, % at 9.99 µM; AID 720647;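 active = drop in luminescence signal, shown as inhibition above about 50% in the replicate tests, limit read from the data, passing the limit was not always enough; inconclusive = probably only some replicates passing the limit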;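 also: agonist challenge used bursicon conditioned medium at about half maximal strength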
EBV LMP1 NFkB: Epstein-Barr LMP1 NF-kappaB reporter inhibition | LMP1-induced NF-kappaB luciferase reporter cells, luminescence | inhibition, % at 12.5 µM | 0.69% of 350,000 active; in the data active = inhibition above about 41%; inconclusive = no clear call, values can overlap the other calls;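 also: 0% = neutral control wells and 100% = reference inhibitor control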
Starred values were filed as active, the others as inactive; ? = inconclusive; nt = no result shown.

SMILES	EWS-Fli block	TROY NFkB inh	TWEAK-Fn14 inh	LGR2 antag	EBV LMP1 NFkB
N#Cc1ccc(/C=N/N=C(N)N)cc1	nt	9	4	nt	-5
COc1ccc(/C=N/NC(=O)c2cccc(NC(C)=O)c2)c(OC)c1	4	-1	3	34	-2
O=C(N[C@@H]1CC[C@H](CC(=O)N2CCOCC2)O[C@@H]1CO)c1cccc(F)c1	7	nt	nt	6	nt
O=C(c1[nH]ncc1-c1cccc(Br)c1)C1CO1 (configuration not stated)	6	4	54*	17	-38
CCCc1nnc(NC(=O)CNc2ccc(F)cc2)s1	nt	nt	81*	nt	8
O=C1C=CCCN1C(=O)/C=C/c1ccccc1Cl	62*	nt	nt	nt	nt
C[C@H](CO)N1C[C@H](C)[C@H](CN(C)C(=O)[C@@H](Cc2ccccc2)N(C)C)OCc2ccccc2-c2ccccc2C1=O	-13	nt	nt	-3	nt
CNC(=O)C[C@@H]1CC[C@H]2[C@@H](COc3ccc(NC(=O)Nc4cccc(F)c4)cc3C(=O)N2C)O1	0	nt	nt	-13	nt
N/C(=N\OC(=O)c1ccc(Cl)cc1)c1ccccn1	nt	70*	101*	90*	35
CC(C)NC(=O)N1[C@H](CO)[C@@H]2c3ccccc3N(C(=O)C3CCC3)C[C@@H]21	-2	nt	nt	5	nt
COc1ccc(S(=O)(=O)N2C[C@@H](O)COC[C@@H]3O[C@@H](CC(=O)NCCN4CCCCC4)CC[C@H]32)cc1	nt	nt	nt	-5	nt
Cc1noc(C)c1COC(=O)c1cccc(S(=O)(=O)N2CCOCC2)c1	1	16	8	13	3
COC(=O)c1ccc(Cl)c(NC(=O)CN(c2ccccc2)S(=O)(=O)c2ccc(OC)cc2)c1	0	8	60*	16	0
CN(C)S(=O)(=O)c1ccc(C(=O)Nc2nnc(SCC(=O)NCC3CCCO3)s2)cc1 (configuration not stated)	nt	-26	-1	21	-6
COc1ccc(C(=O)C=Cc2ccc3c(c2)OCO3)cc1OC	-5	-29	-20	-17	5
Cc1ccc(S(=O)(=O)N2CCCCC2)cc1NC(=O)CCc1nc2ccccc2c(=O)[nH]1	8	12	-12	2	1
CCCN(C)C[C@@H]1Oc2cc(C#Cc3ccncc3)ccc2S(=O)(=O)N([C@H](C)CO)C[C@@H]1C	66*	nt	nt	6	nt
CC(C)C#Cc1cnc2c(c1)C(=O)N([C@@H](C)CO)C[C@@H](C)[C@H](CN(C)C(=O)Nc1ccc(F)cc1)O2	-28	nt	nt	8	nt
COc1ccc2[nH]c3c(c2c1)CC(C)NC3=O (configuration not stated)	16	50	71*	28	28
CN(C)C(=O)C[C@@H]1C=C[C@@H](NC(=O)c2ccc(F)cc2)[C@H](CO)O1	nt	nt	nt	11	nt
C[C@H](CO)N1C[C@H](C)[C@@H](CN(C)C(=O)C2CC2)Oc2cc(-c3ccccc3F)ccc2S1(=O)=O	0	nt	nt	9	nt
O=C(CSc1nnc2scc(-c3ccccc3)n12)Nc1nsc(-c2ccccc2)n1	-2	35	23	36	12
O=C(CN1C(=O)c2ccccc2S1(=O)=O)c1ccc2c(c1)OCCCO2	89*	81*	102*	93*	86*
CCN(CC(=O)Nc1ccc(NC(C)=O)cc1)C(=O)c1ccc(COc2ccc(C(C)(C)C)cc2)cc1	15	33	53*	-38	23
CCCC(C)NC(C)C(=O)NC1CCCC1 (configuration not stated)	nt	13	-5	19	66*
SMILES	EWS-Fli block	TROY NFkB inh	TWEAK-Fn14 inh	LGR2 antag	EBV LMP1 NFkB
CCc1c(C)nc(Nc2nc(C)c3ccc(OC)cc3n2)[nH]c1=O	-81	-64	-17	-20	-22
COc1cccc(N2CCN(CC(=O)NC3=Nc4ccccc4N=C(C)C3c3ccccc3)CC2)c1 (configuration not stated)	5	-3	-5	-1	24
C[C@H]1CN([C@@H](C)CO)C(=O)Cc2cc(NS(=O)(=O)c3ccc(Cl)cc3)ccc2O[C@@H]1CN(C)Cc1ccc(-c2ccccc2)cc1	1	nt	nt	-13	nt
COc1ccc(OC)c2c(C)cc(N3CCCCCC3)nc12	1	-4	103*	12	12
COc1ccc(NC(=O)Nc2ccc3c(c2)[C@H]2C[C@H](CC(=O)NCc4ccccn4)O[C@H](CO)[C@H]2O3)cc1	3	nt	nt	-8	nt
O=C(c1ccc2oc(CCc3ccccc3)nc2c1)N1CCC(O)CC1	-37	58*	49	-40	-9
Cn1cc(/C=C/C(=O)c2ccccc2)c2ccccc21	41	21	71*	nt	-12
CN(C)CC(=O)N[C@H]1CC[C@@H](CC(=O)NCc2ccc(Cl)cc2)O[C@@H]1CO	-4	nt	nt	16	nt
COCC(=O)Nc1ccc2c(c1)OC[C@@H](C)N(Cc1cc(-c3ccccc3)on1)C[C@@H](C)[C@H](OC)CN(C)C2=O	8	nt	nt	-12	nt
Cc1nc(-c2cccc(NC(=O)c3ccc(-n4nccc4C)cc3)c2)cs1	-44	60*	74*	-6	4
O=C(CCc1nc2ccccc2c(=O)[nH]1)Nc1cc(C(F)(F)F)ccc1N1CCCC1	3	51*	62*	-16	4
C=CCN(c1ccccc1)S(=O)(=O)c1cccc(C(=O)Nc2nnc(SCC)s2)c1	2	53*	13	5	-2
O=S(=O)(O)c1cc(O)c2ccc(Nc3ccccc3)cc2c1	-9	37	32	-22	-6
C[C@H](CO)N1C[C@H](C)[C@H](CN(C)C(=O)[C@H](C)c2ccccc2)OCc2ccccc2-c2c(n(C)c3ccccc23)C1=O	-1	nt	nt	7	nt
COC(=O)CCS(=O)(=O)c1nc(-c2ccccc2)cc(C(F)(F)F)n1	nt	12	91*	nt	-37
COCC(=O)N[C@H]1CC[C@H](CC(=O)NCc2ccccc2OC)O[C@H]1CO	1	nt	nt	-7	nt
Cc1ccc(C(=O)Nc2cccc(C(=O)O)c2)cc1S(=O)(=O)N1CCCCC1	nt	-18	-15	nt	44*
C[C@@H]1CCCCO[C@@H](CN(C)CC2CCCCC2)[C@H](C)CN([C@@H](C)CO)C(=O)c2cc(NC(=O)Nc3ccc(C(F)(F)F)cc3)ccc2O1	76*	nt	nt	6	nt
O=C(Nc1ccc(Cl)c(S(=O)(=O)N2CCOCC2)c1)c1ccc(OCC2CCCO2)cc1 (configuration not stated)	nt	77*	99*	nt	17
O=c1c2ccccc2nc(/C=C/c2ccc([N+](=O)[O-])o2)n1CCCO	nt	11	11	4	84*
CC(C)c1ccc(C2c3[nH]c4ccccc4c3C[C@H]3C(=O)N(c4ccccc4C(=O)N4CCC[C@H]4C(=O)O)C(=O)N23)cc1 (some centres not stated)	-27	67*	44	-32	-9
